# Rows were chosen to be rich in hits. Some 1.7% of all compounds tested hit in one or more screens of this group.
# GLP1R ag – GLP-1 receptor (human) agonism; P43220; HEK293 GLP-1R CRE-luciferase, luminescence, 4-6 h; cells express a hypersensitive GLP-1R form; Potency, µM (top dose mostly 45.6 µM), for the others: top-dose activation, actives largely listed as activators; 0.007% of 380,000 active; AID 624172; further: % of control where 0% means no effect
# Target sequence (P43220 whole entry, looked up): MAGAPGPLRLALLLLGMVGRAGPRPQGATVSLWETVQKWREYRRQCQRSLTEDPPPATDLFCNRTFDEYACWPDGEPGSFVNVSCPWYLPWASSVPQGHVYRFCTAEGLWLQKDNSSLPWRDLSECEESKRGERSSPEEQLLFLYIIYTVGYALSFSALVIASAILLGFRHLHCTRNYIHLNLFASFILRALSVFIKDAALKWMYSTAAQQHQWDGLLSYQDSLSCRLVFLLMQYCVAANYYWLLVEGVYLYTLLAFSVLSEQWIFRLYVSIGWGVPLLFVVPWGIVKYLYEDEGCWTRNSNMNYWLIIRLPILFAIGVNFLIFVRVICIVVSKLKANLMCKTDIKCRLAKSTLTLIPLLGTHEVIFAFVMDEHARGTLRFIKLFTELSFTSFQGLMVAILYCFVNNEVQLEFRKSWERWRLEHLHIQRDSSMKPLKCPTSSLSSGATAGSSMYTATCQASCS
# HEK293 tox – cytotoxic in the GLP-1 receptor inverse agonist counter-screen; Potency, µM (top dose mostly 38.3 µM), inactives show at the highest dose activity change, negative = inhibition, most hits filed as inhibitors; HEK293 cAMP-luciferase reporter cells, luminescence, 24 h; AID 624418; 0.13% of 410,000 active;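 further: loss of luciferase light is scored as toxicity; on the % scale 0 is the no-effect control and ±100 the full control effect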
#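 Quantitative HTS format, 1536 wells, 200 cells/uL seeded. Compounds: 23 nL, 24 h, 37 °C. Detection: luciferase reagent, luminescence at 12 min RT; decreased signal taken as cytotoxic.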
# GLP-1R inv ag – inverse agonists of human GLP-1 receptor | P43220 | HEK293 GLP-1R CRE-luciferase, luminescence, 24 h; GLP-1R form is constitutively active | Potency, µM (titrated, usually from 38.3 µM), for inactives: at the highest dose activity change, negative = inhibition, usual class: inhibitors | 1.6% of 410,000 active | AID 624417; further: on the % scale 0 is the no-effect control and ±100 the full control effect; nearly all actives have a fitted effect of over 55% in size
#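 Readout was luciferase luminescence, measured 12 min after detection reagent at room temperature. Beforehand, GLP-1R reporter HEK293 cells had sat 12 h, then received compounds for 24 hr at 37 deg C.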
# The depositor's hits bear a star; i = inactive; ? = inconclusive; · = not tested or not shown; [ ] = another dose, or the depositor's remark. The call rests on the fitted dose curve; in most records, active means well fitted curve in the direction sought with a large enough effect; inconclusive means small, poorly fitted or top-dose-only effect, or another doubt; inactive means no such curve, though single readings can be large; an effect the other way counts as inactive or inconclusive. Potency means the concentration at half of the fitted maximal effect.
SMILES,GLP1R ag,HEK293 tox,GLP-1R inv ag
Cc1cccc(-c2noc(CCC(=O)NCCc3ccccc3)n2)c1,17%,1%,?
CC1(C)Nc2ccccc2C(=O)N1c1ccccc1,1%,-2%,38%
CC(C)(C)NC(=O)C(OC(=O)c1cccs1)c1ccccc1 (stereo not given),13%,1%,-28%
C[C@H](CO)N1C[C@H](C)[C@H](CN(C)Cc2ccccc2)Oc2c(NC(=O)Nc3ccc(F)cc3)cccc2C1=O,4%,6%,-4%
c1ccc(CCNc2ncnc3scc(C4COc5ccccc5O4)c23)cc1 (stereo not given),-13%,?,7.9µM*
O=S1(=O)NC(C2CC2c2ccccc2)CCO1 (stereo not given),8%,5%,1%
COC(=O)[C@]12CCCCC=C1N(CCC1=CCCCC1)C(=O)[C@H](CC(=O)NCCCCc1ccccc1)C2,-1%,-29%,?
Cc1cc(C)nc(NS(=O)(=O)c2ccc(NC(=O)c3ccccc3O)cc2)n1,-2%,26%,5%
CC(C)(C)OC(=O)N(Cc1ccccc1)Cc1ccccc1OCc1ccc(NC(=O)C2CCC2)cc1,-2%,-18%,2.8µM*
CC(C)N(Cc1nc(-c2ccccc2)no1)C(=O)C(C)(C)C,2%,-8%,?
O=C(c1ccccc1)c1ccc(OCC(O)CNCc2ccc(F)cc2)cc1 (stereo not given),11%,-8%,?
O=C(CC1C(=O)NCCN1C(=O)Nc1ccc(Cl)cc1)Nc1ccc(F)cc1 (stereo not given),7%,-10%,11µM*
COc1cccc2[nH]c3c(N4CCCCC4)ncnc3c12,23%,-22%,8%
CCN(C)C1CN(Cc2cn(Cc3ccc(C)cc3)nn2)S(=O)(=O)C1 (stereo not given),0%,1%,14%
O=C(c1cc2sccc2n1Cc1ccccc1)N1CCc2ccccc21,-13%,4%,?
CCN(CC)CCCN(Cc1cc2cc(OC)ccc2[nH]c1=O)C(=O)Nc1ccccc1,23%,-17%,?
OCCN(CCO)c1ccc(C(c2ccccc2Cl)c2ccc(N(CCO)CCO)cc2Cl)c(Cl)c1,-5%,?,5µM*
COc1ccccc1N1CCN(C(=O)c2cnc(N3CCCCC3)c3ccccc23)CC1,·,?,3.5µM*
COc1cccc(NC(=O)Nc2ccc(C(C)(C)C)cc2)c1,9%,-31%,6.3µM*
CCCCNS(=O)(=O)c1ccc2nc(-c3cccnc3)cc(C(=O)NCCC)c2c1,·,9%,8%
C/C(=N\NC(=S)Nc1ccccc1C)c1ccc(O)cc1,5%,?,10µM*
O=C(CN(C(=O)c1csnn1)c1ccc(F)cc1)NCCc1ccccc1,11%,1%,15%
CC(=O)c1ccccc1NC(=O)COC(=O)C1=NN(c2ccccc2)C(=O)CC1,10%,2%,34%
CCCCN1C(=O)C(=O)NC[C@H]1Cc1cccc2ccccc12,5%,-8%,4%
COc1ccc(C(C(=O)NC(C)(C)C)n2c(=O)c(-c3cc4ccccc4[nH]3)nc3ccccc32)cc1 (stereo not given),·,i,10µM*
SMILES,GLP1R ag,HEK293 tox,GLP-1R inv ag
Clc1ccc(-c2nsc(N3CCOCC3)n2)c(Cl)c1,19%,-7%,?
CCC(C)(C)C1CCc2[nH]nc(C(=O)NC3CCCC3)c2C1 (stereo not given),0%,-9%,?
NC(=O)C1CCN(C(=O)c2ccccc2NC(=O)c2nsc3ccccc23)CC1,·,-4%,8%
Oc1c(CN2CCCCC2)cc(Br)c2cccnc12,-2%,?,2.5µM*
Cc1ccc(NC(=O)COc2ccccc2)cc1S(=O)(=O)N1CCCCCC1,5%,4%,?
C/C(CCC(C)C)=N\NC(=S)NCc1ccccc1,-1%,-16%,?
COc1cc(/C=C/c2nc(C#N)c(NC3CCCCC3)o2)cc(OC)c1OC,·,75%,-28%
CC(C)(C)c1ccc(Oc2ccc(NC(=O)c3ccco3)cn2)cc1,26%,-28%,2.5µM*
COc1ccc(-c2cc(C)no2)cc1S(=O)(=O)N1CCCN(Cc2ccc(F)cc2)C1,-1%,4%,7.1µM*
COc1ccc(-c2cc3nc(C)c(CCC(=O)NC4CCCCC4)c(C)n3n2)c(OC)c1,-2%,-10%,9%
COc1ccc(C(C)(NC(C)=O)c2nc(-c3ccc(F)cc3OC)cs2)cc1 (stereo not given),-5%,2%,?
Cc1cccc(NC(=O)CSc2ncc(-c3ccc(Br)cc3)[nH]2)c1,·,-15%,-24%
CCOC(=O)C1=CN(Cc2cccc(F)c2)S(=O)(=O)N(C)C1c1ccc(F)c(Cl)c1 (stereo not given),0%,1%,10µM*
N#Cc1ccc(S(=O)(=O)N2CCN(Cc3cccs3)CC2)cc1,3%,-2%,-4%
COc1ccc(/C(C)=N/NC(=S)NCc2ccco2)cc1,23%,?,11µM*
CC1CCc2[nH]c3ccc(C(=O)N4CCCC(C(F)(F)F)C4)cc3c2C1 (stereo not given),-14%,-13%,10µM*
O=C(CC(c1ccccc1)(c1ccccc1)c1ccccc1)N[C@@H](Cc1ccccc1)C(=O)O,-2%,2%,?
CN(C)C(CNC(=O)c1cc(S(=O)(=O)N(C)c2ccc(F)cc2)ccc1Cl)c1ccco1 (stereo not given),6%,11%,?
O=C(Nc1ccccc1)c1ccccc1Oc1ccc(C(F)(F)F)cc1[N+](=O)[O-],-8%,16%,?
CCOC(=O)[C@@H]1[C@H]2COc3ccc(Br)cc3[C@H]2N2C(=O)N(c3cccc(Cl)c3)C(=O)[C@]12C,-5%,24%,?
O=C(Nc1cccc(Cl)c1)N1Cc2ccccc2Oc2ncccc21,·,0%,6%
Cc1ccc(C(=O)N(CCc2ccccc2)Cc2ccccc2)cc1S(=O)(=O)N1CCOCC1,5%,-10%,10µM*
O=C1c2ccccc2-c2onc3c(N4CCN(CCO)CC4)cc(N4CCN(C(=O)c5ccco5)CC4)c1c23,6%,?,11µM*
CC(=O)Nc1ccc(NC(=O)/C=C/c2ccc3c(c2)OCO3)cc1,5%,-2%[7.66 µM],-21%[7.66 µM]
Cc1ccc(NC(=O)c2ccc(=O)[nH]c2)cc1S(=O)(=O)N1CCCCC1,2%,0%,3%
SMILES,GLP1R ag,HEK293 tox,GLP-1R inv ag
S=C(Nc1ccc(Cl)cc1)NC1CC2CCC(C1)N2Cc1ccccc1 (stereo not given),9%,-2%,7.1µM*
O=C(/C=C/c1ccc2c(c1)OCO2)NCCSCc1ccc(Cl)cc1,10%,-13%,5µM*
CC(C)C[C@H](NC(=O)N1CCCCCC1)C(=O)O,-2%,12%,11%
Cc1cc(/C=C2/SC(=S)N(c3cccc(C(F)(F)F)c3)C2=O)c(C)n1-c1cccnc1,6%,-18%,5µM*
COc1ccc(OC)c(NC(=O)CN(Cc2ccc(F)cc2)C2CCCCC2)c1,8%,-11%,3.5µM*
CCOC(=O)c1cn2nc(N3CCCC3)ccc2n1,-30%,15%,5.6µM*
Cc1ccc(C(=O)NCC(c2ccco2)N2CCc3ccccc32)cc1 (stereo not given),-2%,8%,10µM*
